We go through 47 compounds from PubChem BioAssay AID595 (National Center for Advancing Translational Sciences (NCATS), 2007).

Among all 71,000 compounds or so, about 310 (0.44%) were called active. Roughly 5% stayed inconclusive and do not appear here. The list comes from a sample in which actives are over-represented; it also holds similar structures and randomly drawn compounds. Where a call stands in place of a potency, no number is given. Unmarked numbers belong to inactive results. Calls come from the whole dose curve; as a rule, active = well fitted curve in either direction with a large enough effect; inconclusive = small, poorly fitted or top-dose-only effect, or another doubt; inactive = flat fitted curve, though single readings scatter.
Potency is the fitted concentration of half-maximal effect.

For this test, the system named is Hsp90 C-terminal peptide / TPR2A (Hop) interaction, human. The experiment in a line: qHTS Assay for Disrupters of an Hsp90 Co-Chaperone Interaction. The following applies: AlphaScreen TPR2A-His6 binding biotin-Hsp90 C-terminal peptide; series mostly up to 57 µM. An excerpt:
NIH Chemical Genomics Center [NCGC]
NIH Molecular Libraries Screening Centers Network [MLSCN]
Hsp90 (heat shock protein 90) is the essential molecular chaperone and it accounts for 1-2% of all cytosolic proteins and is critical for the activity of diverse cellular proteins that are involved in a variety of cellular processes, including development, cell cycle, and steroid hormone signaling. Its client proteins include signaling kinases such as IGF1R, Akt, v-Src, Raf-1; regulators of cell survival such as Bcr-Abl; and transcription factors such as mutated p53, estrogen and progesterone receptors. Hsp90 has emerged as an important target for cancer treatment due to its essential role in maintaining transformation and regulating the function of oncogenic signaling proteins.
The in vivo function of Hsp90 is regulated by the binding and hydrolysis of ATP at its N-terminal. Geldanamycin binds to ATP site and inhibit Hsp90 function. Geldanamycin and its analogues are under clinical trials in cancer patients.
This domain contains the binding site for tetratricopeptide repeat (TPR) domains on HOP (Hsp Organizing Protein). TPR is a structural motif used by a significant number of cochaperones by which the in vivo function of Hsp90 is regulated. TPR2A on HOP binds specifically to MEEVD motif of the C-terminal of Hsp90.
A homogeneous AlphaScreen is developed to assess the interaction between TPR2A and MEEVD motif of the C-terminal of Hsp90 by using the isolated TPR2A domain and a synthesized 20mer Hsp90 C terminal peptide. AlphaScreen is two bead-based proximity-dependent chemical energy transfer luminescent assay platform. TPR2A-His-6 and biotinylated Hsp90 C terminal peptide will bring streptavidin donor beads and nickel chelate acceptor beads to a proximity range (less than 200 nm), and subsequently lead a chemical luminescent reaction upon exciting donor beads with 680 nm laser. Inhibition of TPR2A and MEEVD motif interaction by small molecules could attenuate or abolish this chemical luminescent reaction.
Counter screening: Biotinylated-His-6 (PerkinElmer) can be utilized as a counter screen, as it serves as a linker to bring streptavidin beads and nickel chelate beads together. The counter screen can exclude alpha screen platform false positives due to small molecules being metal chelators, biotin analogues and imidazole analogues, or due to interfering with oxygen release from donor beads. Such an assay should be utilized to qualify any activity observed in this screen.
NCGC Assay Protocol Summary:
The assay was performed on 1536-well white plate (untreated solid bottom). Liquids were dispensed by 1536-well plate washer (Kalypsys, San Diego, CA). Plates were read on EnVision (PerkinElmer, Boston, MA).TPR2A-His6 was produced using a bacteria expression system and purified using a well developed method (Ghosh et al., 2000). Hsp90 C terminal 20-mer peptide with or without an N-terminal biotin group are synthesized using automated solid phase synthesis by the Yale Keck facility. The composition of assay buffer was (in mM) 25 HEPES, 100 KCl, 2 MgCl2 and 2 DTT; 0.1% BSA and 0.01% Tween-20. TPR2A-His6 binding to biotin-Hsp90 will bring streptavidin donor beads and nickel chelate acceptor beads (PerkinElmer) together and can be measured by Alpha reading by EnVision (PerkinElmer). Free Hsp90 blocks biotin-Hsp90 binding to TPR2 and serves as a positive control in the current asssay.
The assay was performed at room temperature. All compounds were screened as titrations from […] to 46 uM final concentration. The assay was performed in 1536-well format plates (untreated white solid bottom, Corning Inc.) as follows:
Sequence,Parameter,Value,Description
1,Reagent,3 uL TPR2A-His6,Final concentration was 5nM
2,Compound,23 nL,Final titration was from 0.7 nM to 46 uM
3,Time,15 minutes,Room temperature
4,Reagent,1 uL biotin-Hsp90,With and without free Hsp90. Final concentration was 10 nM for biotin-Hsp90 and 10uM for free Hsp90.
5,Time,1 hour,Room temperature
[…]
In general terms: qHTS replaces the single test concentration by a dilution series.
With `COc1ccc2oc(=O)c(C(=O)N3CCN(c4ccccc4F)CC3)cc2c1`, the activity change, negative = inhibition entry is “inactive”.

`OCCCNCc1ccccn1`: the activity change, negative = inhibition is -9.89% [at 11 µM].

With `Oc1ccccc1CNCc1ccccc1O`, the activity change, negative = inhibition is -2.03% [at 11 µM].

With `CC(C)c1cc(CN(C)C)c(O)c(C(C)(C)C)c1`, the activity change, negative = inhibition is 1.81% [at 11 µM].

For `Cc1ccnc(NC(=O)c2ccc(NC(=O)c3ccco3)cc2)c1`, the activity change, negative = inhibition result was “inactive”.

As to `CCCCCCCCCCCC(=O)O`, the activity change, negative = inhibition result is “inactive”.

With `Oc1cc2c(cc1O)CN(C(=S)NCCc1ccc(Cl)cc1)CCC2`, the activity change, negative = inhibition entry was “inactive”.

`CC(=O)Nc1ccc(S(=O)(=O)N2CCC(N(C)CCC(C)C)CC2)cc1`: the activity change, negative = inhibition result is “inactive”.

For the compound `O=C(O)C1CCN(c2ncnc3ccc(-c4ccccc4C(F)(F)F)cc23)CC1`, the activity change, negative = inhibition result was “inactive”.

`CCOc1c(OC)cc(C2C(C#N)=C(N)Oc3n[nH]c(-c4ccncc4)c32)cc1OC` (configuration not stated): the activity change, negative = inhibition entry was “inactive”.

Regarding `COc1cc(C2C(C#N)=C(N)Oc3n[nH]c(-c4ccccn4)c32)cc(OC)c1OC` (configuration not stated), the Potency is 25.1 µM (active).

Regarding `CCCOC(=O)Nc1ccccc1C(N)=O`, the activity change, negative = inhibition entry was “inactive”.

Turning to `COc1cccc(-n2c(SCC(=O)NC3CCCCC3)nc3n[nH]c(C)c3c2=N)c1`, the activity change, negative = inhibition result was “inactive”.

For `O=C(Nn1cc(C(=O)N2CCN(c3ccccc3F)CC2)c2ccccc2c1=O)c1cnccn1`, the Potency is 3.98 µM (active).

For `COc1ccc(-c2[nH]nc3c2C(c2ccncc2)C(C#N)=C(N)O3)cc1` (configuration not stated), the activity change, negative = inhibition result was “inactive”.

Regarding `CCOC(=O)CNC(=O)CSc1nnc(-c2cccc(OC)c2)n1CC`, the activity change, negative = inhibition result was “inactive”.

With `Oc1c(C(c2ccccn2)N2CCOCC2)ccc2cccnc12` (configuration not stated), the Potency was 2 µM (active).

Consider `O=c1cc(-c2ccc(O)c(O)c2)oc2cccc(O)c12`, for which the activity change, negative = inhibition result was “inactive”.

In the case of `O=C(Nc1c2c(nn1-c1ccc(F)cc1)CS(=O)C2)C12CC3CC(CC(C3)C1)C2` (configuration not stated), the activity change, negative = inhibition entry was “inactive”.

Turning to `COC(=O)c1ccccc1NC(=O)c1cncc(Br)c1`, the activity change, negative = inhibition result is “inactive”.

Consider `Cc1cnc(CNc2ncncc2-c2ccccc2Cl)cn1`, for which the activity change, negative = inhibition result is “inactive”.

`c1ccc2c(Nc3ccncc3)nc(-c3ccc4c(c3)OCO4)nc2c1`: the activity change, negative = inhibition entry was “inactive”.

Take `N=c1c2c3c(sc2ncn1N)CCCCC3`: the activity change, negative = inhibition result is “inactive”.

On to `CCn1c(=N)c(C(=O)NCCCOC)cc2c(=O)n3cccc(C)c3nc21`, for which the activity change, negative = inhibition entry is “inactive”.

Take `COc1ccc(C(=O)Nc2c(N)nc(SCC(=O)N3CCC(C)CC3)[nH]c2=O)cc1OC`: the activity change, negative = inhibition entry is “inactive”.

On to `CCn1ccnc1C[C@@H]1COc2ccccc2O1`, for which the activity change, negative = inhibition result was “inactive”.

In the case of `O=C(Nc1ccc(NC(=O)c2cccs2)cn1)c1ccco1`, the activity change, negative = inhibition entry was “inactive”.

As to `c1ccc(CNc2ncncc2-c2cccnc2)cc1`, the activity change, negative = inhibition entry is “inactive”.

Regarding `CCN(Cc1ccncc1)C(=O)[C@@H](CO)c1ccccc1`, the activity change, negative = inhibition result was “inactive”.

For `COc1ccccc1CCn1c(=O)c(-c2cn(C)c3ccccc23)nc2cncnc21`, the Potency was 0.631 µM [activator] (active).

Regarding `CC[C@]1(C)CC(=O)NC1=O`, the activity change, negative = inhibition entry is “inactive”.

In the case of `COC(=O)[C@@H](NC(=O)NCc1cccc(OC)c1)C(C)C`, the activity change, negative = inhibition result was “inactive”.

In the case of `COc1ccc(-c2nc3cnc(OC)nc3n(Cc3ccc(F)cc3)c2=O)cc1`, the activity change, negative = inhibition entry is “inactive”.

For the compound `C=CCn1c(COc2ccccc2F)nnc1SCC(=O)N1CC(=O)Nc2ccccc21`, the activity change, negative = inhibition entry was “inactive”.

Take `CCCc1cc(=O)[nH]c(SCC(=O)OCc2ccccc2)n1`: the activity change, negative = inhibition entry was “inactive”.

On to `COc1ccc(C[C@H](N)C(=O)N[C@@H]2[C@H](O)[C@H](n3cnc4c(N(C)C)ncnc43)O[C@@H]2CO)cc1`, for which the activity change, negative = inhibition is -4.16% [at 26 µM].

On to `CC(=O)/C(C)=N\O`, for which the activity change, negative = inhibition entry is “inactive”.

In the case of `C#CCCCCCCCCCCCCCCCC(=O)O`, the activity change, negative = inhibition result was “inactive”.

Regarding `COc1ccc(OC)c([C@H](O)CNC(=O)CN)c1`, the activity change, negative = inhibition result is “inactive”.

For `N#CCCn1c(=O)c(-c2cc(F)cc(F)c2)nc2cnc(Oc3ccccc3)nc21`, the activity change, negative = inhibition result was “inactive”.

As to `O=C(c1cccc2ccccc12)N1CCN(c2ccccc2F)CC1`, the activity change, negative = inhibition result was “inactive”.

As to `CCOC(=O)c1[nH]cnc1C(=O)NC1CCCCC1`, the activity change, negative = inhibition result is “inactive”.

As for `N#C/C(=C\c1ccc(O)c(O)c1)C(=O)NCc1ccccc1`, the activity change, negative = inhibition entry was “inactive”.

As for `Cc1ccc(/C(=C/CN2CCCC2)c2ccccn2)cc1`, the activity change, negative = inhibition result was “inactive”.

Regarding `Cc1ccc(S(=O)(=O)Cn2nnnc2CN2CCN(Cc3ccc4c(c3)OCO4)CC2)cc1`, the activity change, negative = inhibition result was “inactive”.

As to `COC(=O)[C@H]1[C@H]2C[C@H]3c4[nH]c5ccccc5c4CCN3C[C@@H]2CC[C@@H]1O`, the activity change, negative = inhibition result was “inactive”.

As to `O=C(c1ccco1)N1CCC2(CC1)CCN(c1ncccn1)CC2`, the activity change, negative = inhibition entry was “inactive”.
